# Only some compounds are listed: those with a hit (about 3.5% of all), similar ones and a draw of the others.
# FBW7 activator: FBW7 E3 ligase activators, primary screen, biochemical, AlphaScreen, human. AlphaScreen FBW7–phospho-cyclin E peptide binding, activator screen. normalized activity (activation), % at 26.1 µM. 650,000 tested, 0.13% active. AID 1259310, 2017; in the data active = normalized activity above about 1.9%;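 also: purified mutant Fbw7 with reduced substrate affinity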
# TEAD-YAP inh: TEAD-YAP interaction inhibition, primary screen, TEAD-YAP interaction inhibitor project, luminescence, HEK-TIYL cells. TEAD-Gal4/YAP UAS-luciferase luminescence. inhibition, % at 9.12 µM. 640,000 tested, 1.4% active. AID 1259422, 2018; in the data active = inhibition above about 32%
# MITF primary: MITF inhibitors, primary screen, biochemical, AlphaScreen, human. AlphaScreen MITF homodimerization, bead proximity signal. 650,000 tested, 0.91% active. inhibition, % at 2.6 µM. Microphthalmia-associated transcription factor (Homo sapiens), O75030; in the data active = inhibition above about 50%
# GPR151 ag: activators of human GPR151, primary screen, cell-based, PathHunter beta-arrestin, luminescence. 650,000 tested, 1% active. activation, % at 11.2 µM. G-protein coupled receptor 151 (Homo sapiens), Q8TDV0. PathHunter beta-arrestin GPR151 cells; in the data active = activation above about 4.9%
# GPR151 confirm: GPR151 activators, triplicate retest, confirmation, cell-based, PathHunter beta-arrestin, luminescence; shares compounds with GPR151 ag; GPR151 PathHunter beta-arrestin cells, 90 min; % of EA-reagent control over plate median; activation, % at 11.2 µM; 6,700 tested, under 10 active;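 active = mean percent activation across replicates above the confirmation screen cutoff of 4.91%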
# GPR119 ag: GPR119 activators in beta-arrestin cells, counter-screen for GPR151 activator project, cell-based, PathHunter beta-arrestin, luminescence, triplicate | shares compounds with GPR151 ag | 90 min; 0 = compound-well median, 100 = enzyme-acceptor control | activation, % at 11.2 µM | 6,700 tested, 0.3% active;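 active = mean percent activation in the counterscreen above 29.09%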;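 also: counterscreen on off-target GPR119 to flag nonselective hits from the GPR151 activator screen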
# Target sequence (Q8TDV5 whole entry, looked up): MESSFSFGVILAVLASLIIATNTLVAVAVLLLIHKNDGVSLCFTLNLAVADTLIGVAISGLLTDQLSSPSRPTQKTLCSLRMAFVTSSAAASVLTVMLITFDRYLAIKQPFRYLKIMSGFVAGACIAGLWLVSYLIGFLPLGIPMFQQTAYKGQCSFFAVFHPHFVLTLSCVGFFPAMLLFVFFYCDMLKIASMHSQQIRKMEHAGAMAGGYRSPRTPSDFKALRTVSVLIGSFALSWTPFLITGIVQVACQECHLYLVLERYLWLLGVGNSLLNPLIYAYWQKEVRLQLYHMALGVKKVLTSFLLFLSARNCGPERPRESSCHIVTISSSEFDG
# A number is an active result; n = inactive; x = no result shown; ! = a repeat was not active.
SMILES,FBW7 activator,TEAD-YAP inh,MITF primary,GPR151 ag,GPR151 confirm,GPR119 ag
O=C(c1cnc2ccccc2n1)N1CCC(O)(c2ccc(Cl)cc2)CC1,n,n,n,n,x,x
COc1ccc(OC)c(C(=O)COC(=O)c2cc(C)oc2C)c1,n,n,n,13,n,n
O=c1c([N+](=O)[O-])c(N2CCN(C3CCCC3)CC2)c2ccccc2n1-c1ccccc1,n,n,n,n,x,x
CCCCC/C=C\C/C=C\C/C=C\C[C@H]1O[C@H]1CCCC(=O)O,x,x,n,5.8,n,n
Oc1ccc(N=Cc2sc3ccccc3c2O)cc1,n,n,n,n,x,x
Nc1ncc(Br)cc1S(=O)(=O)N(CCc1ccccc1)Cc1ccccc1,n,n,n,9.3,n,n
COc1ccccc1NC(=O)C(=O)N/N=C/c1ccc2c(c1)OCO2,n,n,n,n,x,x
Cc1ccc(-c2cc3nccc(C4CCNCC4)n3n2)cc1,n,n,n,n,x,x
COc1ccc(NC(=S)NC(=O)c2ccc3c(c2)OCO3)c([N+](=O)[O-])c1,n,n,n,7.0,n,n
O=C1NC(=O)C(=Cc2ccc(OC(=O)c3ccccc3Cl)cc2)C(=O)N1,n,n,n,5.5,n,n
CC(=O)c1ccc(NC(=S)Nc2cc([N+](=O)[O-])ccc2C)cc1,n,n,n,6.3,n,n
Cc1cc(C)n(Cc2cccc(C(=O)N/N=C/c3ccc(O)cc3O)c2)n1,n,n,n,n,x,x
Cc1c(C(=O)Nc2nc3ccccc3s2)sc2ncn(CC(=O)N3CC(C)CC(C)C3)c(=O)c12 (stereo not given),n,n,n,n,x,x
CCC(=O)NC(c1nnc2n1CCN(Cc1ccc(C)c(C)c1)CC2)C(C)C (stereo not given),n,n,n,9.8,n,n
Cc1cc(S(=O)(=O)N2CCN(C)CC2)c(C)cc1Cl,n,n,n,5.3,n,n
O=C(CCCc1ccccc1)Nc1cc([N+](=O)[O-])ccc1F,n,n,n,n,x,x
CCOC(=O)c1nccn1Cc1ccccc1Cl,n,n,n,9.4,n,n
O=C(CNCc1ccco1)Nc1ccc(C(=O)N2CCCCC2)cc1,n,n,n,n,x,x
N#Cc1cc([N+](=O)[O-])ccc1N1CC=C(c2ccccc2)CC1,n,n,n,n,x,x
Cc1ncc(CO)c2cc(C(N)=S)c(=Nc3ccc(S(N)(=O)=O)cc3)oc12,n,n,n,n,x,x
CCCCCCCCCCCCCCCC(=O)C(F)(F)F,n,x,n,5.0!,n,n
O=c1[nH]c2c([N+](=O)[O-])cccc2c2ccccc12,n,n,n,n,x,x
CC1CCCC(NCc2c(C(=O)O)n(Cc3ccccc3F)c3ccccc23)C1C (stereo not given),n,n,n,13,n,n
Cc1cc(C(=O)N2CCOCC2)c(C)o1,n,n,n,n,x,x
CCCCC(c1nnnn1CCOC)N1CCN(c2ccccc2)CC1 (stereo not given),n,n,n,5.1,n,n
Cc1cccc(-n2nc3c(c2NC(=O)c2cccc(Br)c2)CS(=O)(=O)C3)c1C,n,n,n,n,x,x

# From PubChem BioAssay
